Shown are actives, neighbours in structure and some others; about 3.5% of the full set was active somewhere.
TRAIL sens C8: sensitizes caspase-8 expressing cells to TRAIL. NB7+C8 cells + TRAIL, ATPlite viability luminescence. AID 624354. inhibition (viability loss, TRAIL sensitization), % at 10 µM. hit rate 1% among 360,000;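 active means compounds causing at least 50% loss of cell viability in the single-dose screen, relative to plate controls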
Platelet DG rel: platelet dense granule release activity | human platelet-rich plasma, SFLLRN dense granule ATP release, luminescence | inhibition, %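 (compounds screened at 7.5 µM in platelet-rich plasma)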 | hit rate 0.22% among 300,000 | AID 1663;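 active means mean replicate score, as percent of positive control, at or above 50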
PPC-1+TRAIL kill: compounds killing PPC-1 cancer cells with TRAIL present (potentiator screen, no TRAIL-free arm); PPC-1 cells + TRAIL, ATPLite viability luminescence; hit rate 0.41% among 220,000; cell killing (% activity), % at 4 µM or 5 µM; AID 1443;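 active means cell killing above 50% in the first pass at 4 µM, then a duplicate retest at 5 µM averaging 50% or more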
TWEAK Fn14 block: blocks TWEAK-Fn14 interaction in a reporter cell assay; inhibition, % at 10 µM; AID 1159606; hit rate 2% among 360,000; TWEAK-stimulated Fn14 reporter cells, luciferase luminescence, 8 h; in the data active means inhibition above about 50%
HSP90 refold inh: blocks HSP90-mediated luciferase refolding in reticulocyte lysate; hit rate 0.91% among 290,000; AID 1789; Rabbit reticulocyte lysate, luciferase refolding luminescence, 3 h; inhibition, % at 5.6 µM;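 active means inhibition above the screen-wide mean plus 3 SD, computed separately per campaign, cut at about 16% in these data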;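 further: inhibitors lower the luminescence because luciferase stays unfolded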
TROY NFkB inh: TROY signaling inhibition | hit rate 0.98% among 360,000 | Q293 LMP1-TROYcd NF-kB luciferase reporter, 4 h | AID 1347056 | inhibition, % at 10 µM;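 active means compounds whose plate-normalised and pattern-corrected inhibition of the luciferase reporter signal at the single screening dose is 50% or more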
A number is an active result; i = inactive; nt = not tested or not shown; ! = a repeat was not active.

SMILES	TRAIL sens C8	Platelet DG rel	PPC-1+TRAIL kill	TWEAK Fn14 block	HSP90 refold inh	TROY NFkB inh
CN(C(=O)c1ccco1)c1nnc(C23CC4CC(CC(C4)C2)C3)s1	i	i	i	i	i	i
Cn1c(=O)c2c(nc(NCC3CCCC(CN)C3)n2Cc2ccc(Cl)cc2Cl)n(C)c1=O (stereo not given)	i	i	nt	i	i	i
Cc1ccccc1NC(=S)NN1CCN(C)CC1	i	i	i	74	i	nt
Cc1ccc2ccccc2c1C(O)c1ncc(-c2ccccc2F)[nH]1 (stereo not given)	i	nt	nt	i	nt	i
COc1c(CC=C(C)C)cc(C2CC(=O)c3c(O)cc(O)cc3O2)c(CC=C(C)C)c1O (stereo not given)	nt	i	nt	nt	nt	nt
COc1ccc2[nH]c3c(N4CCC(O)(c5cccc(C(F)(F)F)c5)CC4)ncnc3c2c1	i	i	i	75	i	64
O=C(Nc1ccc(F)c(Cl)c1)C1CC2CCC1C2 (stereo not given)	i	i	nt	i	nt	i
CC1=C(C)/C(=N\OS(=O)(=O)c2ccc(C)cc2)C=CC1=O	i	nt	i	93	i	i
c1cncc(Nc2nc(-c3cccs3)cs2)c1	i	i	i	i	i	i
O=[N+]([O-])c1ccc2ncnc(N3CCN(Cc4ccc5c(c4)OCO5)CC3)c2c1	i	i	nt	78	i	i
Cc1nc2ccccc2c(=O)n1NC(=O)COc1ccccc1	i	i	i	i	i	i
Cc1ccc2oc(-c3cccc(NC(=S)NC(=O)c4cccs4)c3)nc2c1	i	i	i	i	i	i
Cc1c(C(=O)Nc2ccc(F)cc2)oc2ccc(S(=O)(=O)N3CC(C)CC(C)C3)cc12 (stereo not given)	i	i	i	54	i	i
Oc1ccccc1C1SC(c2ccccc2O)SC(c2ccccc2O)S1 (stereo not given)	i	nt	nt	51	nt	81
Cc1ccccc1COCCN1CCN(S(=O)(=O)c2ccccc2)CCC1=O	i	i	i	i	nt	i
C[C@H]1CCC[C@]2(C)C[C@H]3OC(=O)C(CN4CCCCCC4)[C@H]3C=C12 (stereo not given in full)	i	i	nt	73	i	i
Cc1cc(/C=N/Nc2ccc([N+](=O)[O-])cn2)c(C)n1-c1ccccc1	i	i	i	i	16	i
COc1ccc(-c2ccc(C(=O)NCC3CCOCC3)c3occc23)c(C)c1	i	nt	nt	i	nt	i
CN(CC(=O)Nc1ccccc1C(F)(F)F)C(=O)c1ccc(-c2ccc(Cl)cc2)o1	i	i	nt	i	nt	i
CN(c1ccccc1)S(=O)(=O)c1cccc(NC(=O)CCNC(=O)c2ccco2)c1	i	nt	nt	i	nt	i
O=C(Nc1nccs1)c1cc2cc(Cl)ccc2oc1=O	i	i	i	i	i	i
COc1cccc(/C=N/Nc2ccc([N+](=O)[O-])cn2)c1O	60	i	nt	89	i	56
Nc1[nH]c(C(=O)c2ccccc2)c(-c2ccc(Br)cc2)c1C(=O)c1ccc(Br)cc1	i	nt	nt	91	nt	i
C=CCOc1c(CNc2cccc(C(=O)O)c2)cccc1OCC	i	i	i	i	i	i
COC(=O)C[C@H](NC(=O)Cn1cnc2c(SC)nc(N)nc21)C(=O)OC	i	nt	nt	i	nt	i
SMILES	TRAIL sens C8	Platelet DG rel	PPC-1+TRAIL kill	TWEAK Fn14 block	HSP90 refold inh	TROY NFkB inh
CC1(C(=O)NCCC#N)CCN1C(=O)C1(c2ccccc2)CC1 (stereo not given)	i	nt	nt	i	nt	i
CCCCCC(O)CCCC(=O)O (stereo not given)	i	nt	nt	i	nt	i
NC(=O)c1sc2nc(-c3ccco3)ccc2c1N	i	i	i	i	i	i
CC1=NCC(C)c2ccccc21 (stereo not given)	i	nt	nt	i	nt	i
OC(CCCN1CCCCC1)(c1ccccc1)c1ccc(C(F)(F)F)cc1 (stereo not given)	i	nt	nt	i	nt	i
COc1ccc(C2N=C(N)N=C(N)N2c2ccc(C)cc2)cc1 (stereo not given)	i	i	i	i	i	i
COc1cc(C)c(/C=C(\C#N)C(=O)Nc2cccc(C)c2)cc1C(C)C	i	i	i	86	i	84
Cc1ccnc(SCC(=O)NC2CCCCCC2)n1	i	i	nt	i	i	i
CC(C)(C=O)C1=CC(=O)c2ccccc2C1=O	i	nt	i	63	i	70
CC1CCCCC1NC(=O)/C(C#N)=C/c1ccccc1F (stereo not given)	i	i	i	70	i	i
COc1ccc(NC(=O)CSc2nc3nc(-c4cccs4)cc(C(F)(F)F)c3c(=O)[nH]2)c(OC)c1	i	i	i	i	i	i
CCOC(=O)N1CCN(C(=O)/C(=C/c2cccc3ccccc23)NC(=O)c2ccc(OC)cc2)CC1	i	i	i	i	i	56
COc1cccc(NC(=O)[C@H](CC(C)C)NC(=O)[C@@H]2Cc3ccccc3CN2)c1	i	i	nt	i	i	i
COc1ccc([N+](=O)[O-])c(S(=O)(=O)c2ccc(Cl)cc2)n1	i	i	i	97	i	66
Cc1ccccc1C(=O)NC1CCN(C(=O)NC2CCCCC2)CC1	i	i	nt	53	i	i
CC(C)NC(=O)Cn1nnc(-c2ccccc2)c1COc1ccc2ccccc2c1	i	nt	nt	i	nt	i
COc1ccc(CNC(=O)c2ccc3ccccc3n2)cc1OC	i	i	nt	54	i	i
CC(C)CC(NC(=O)C1CCC(C)CC1)C(=O)Nc1ccc2c(c1)OCCO2 (stereo not given)	i	i	i	68	i	i
CC(=O)c1ccc(NC(=S)Nc2cccc3ccccc23)cc1	i	i	nt	i	i	72
O=C(Nc1ccc2c(c1)CCC2)c1cc(S(=O)(=O)Nc2ccc(F)cc2)c(Cl)cc1Cl	i	i	i	52	i	i
CCOC(=O)C1=CCC(c2cccc3ccccc23)N(S(=O)(=O)c2ccc(C)cc2)C1 (stereo not given)	i	nt	nt	i	nt	i
Cc1cc(C)nc(SCC(=O)OCC(=O)N(C)c2c(N)n(Cc3ccccc3)c(=O)[nH]c2=O)n1	i	i	nt	i	i	i
c1ccc(CNc2nc(NCc3ccccc3)c3ccccc3n2)cc1	53	i	i	i	i	78
COc1ccc(COC(=O)CNC(=O)C2CCCCC2)cc1F	i	nt	nt	i	nt	i
Cc1ccc(-c2nc(C(=O)NCC3CCCO3)cc3c2[nH]c2ccccc23)cc1 (stereo not given)	i	i	nt	53	i	i
SMILES	TRAIL sens C8	Platelet DG rel	PPC-1+TRAIL kill	TWEAK Fn14 block	HSP90 refold inh	TROY NFkB inh
Cc1onc(C(=O)Nc2c(C)n(C)n(-c3ccccc3)c2=O)c1[N+](=O)[O-]	i	i	i	i	i	i
COC(=O)c1ccccc1Nc1ccccc1	i	i	i	i	i	i
CCCNC(=O)C1(C)CCN(Cc2cc(C(F)(F)F)ccc2Cl)C1 (stereo not given)	i	nt	nt	i	nt	i
COc1ccccc1N1CCN(C(=O)C(C)CS(=O)(=O)c2ccc3c(c2)NC(=O)CS3)CC1 (stereo not given)	i	i	nt	i	i	i
Cc1ccccc1Nc1nc(N)nc(CSc2nc3ccccc3c(=O)n2C)n1	i	i	i	66	i	i
CC(Sc1ccc2c(c1)OCCO2)C(=O)Nc1ccc(N2CCOCC2)cc1 (stereo not given)	i	i	i	i	i	i
